tim10-1 inh = inhibits growth of tim10-1 mutant yeast | S. cerevisiae tim10-1 ts strain growth, BacTiter-Glo, 24 h | inhibition, % at 20 µM | 2.2% of 330,000 active;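 active = inhibition of at least 40%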;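 also: mutant grown at 25 °C; 0% = DMSO wells with yeast and 100% = wells holding no yeast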
TIM10 inh = TIM10 yeast growth inhibition; 1.4% of 330,000 active; inhibition, % at 10 µM; S. cerevisiae TIM10 strain growth, BacTiter-Glo luminescence, 24 h;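 active = inhibition of 40% or more at the single tested concentration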;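 also: wild-type TIM10 isogenic control strain grown at permissive 25 °C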
NALP3 yeast inh = inhibitors of NALP3 inflammasome in yeast | Yeast reconstituted NLRP3/ASC/caspase-1, beta-gal luminescence, 24 h | inhibition, % at 10 µM | 0.39% of 330,000 active;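 active = inhibition of 50% or more; inactive = inhibition below 50%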;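 also: plate controls were induced DMSO wells for no effect and uninduced yeast grown without galactose for full effect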
tim23-1 inh = inhibits growth of tim23-1 mutant yeast; S. cerevisiae tim23-1 growth, BacTiter-Glo luminescence, 24 h; inhibition, % at 20 µM; 1.3% of 330,000 active; AID 463212;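 active = growth inhibition of the mutant yeast at or above 50%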;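 also: temperature-sensitive mutant grown at 25 °C; plate controls were DMSO-treated mutant yeast for no effect and medium wells lacking yeast for full effect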
PfHsp90 yeast 2 = reduces growth (ATP signal) of yeast expressing P. falciparum Hsp90; S. cerevisiae expressing PfHsp90, BacTiter-Glo ATP, 48 h; yeast lacking PDR1 and PDR3 efflux regulators; 0.32% of 310,000 active; inhibition, % at 9.4 µM; AID 504621;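 active = every replicate shows inhibition above about 80%, whatever the replicate mean, limit read from the data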;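 also: 0% = DMSO neutral controls and 100% = 20 µM radicicol positive controls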
SKKanGAS inh = SKKanGAS growth inhibition. S. pyogenes SKKanGAS, kanamycin growth, BacTiter-Glo, 6 h. inhibition, % at 7.5 µM. 1.3% of 300,000 active. AID 1662;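 active = mean replicate score, as percent of positive control median, at least 50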;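 also: strain carries kanamycin resistance gene driven by streptokinase promoter and grows in 40 µg/ml kanamycin; loss of luminescence reflects streptokinase promoter inhibition or plain growth inhibition; 0% = median of DMSO wells and 100% = positive control at its reference dose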
tim10-1 conf = confirmation of tim10-1 mutant yeast growth inhibitors; 56% of 7,400 active; shares compounds with tim10-1 inh; S. cerevisiae tim10-1 ts strain growth, BacTiter-Glo, 24 h; AID 463213; inhibition, % at 20 µM;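 active = inhibition of yeast growth at or above a set limit in either of two repeat tests at 20 µM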;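 also: tim10-1 mutant grown at permissive 25 °C to find synthetic lethal compounds; 0% = DMSO yeast wells and 100% = medium wells without yeast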
Active calls of the source: *; nt = no result given. Sampled rows, rich in hits. Any-hit rate of the full collection: about 4.6%.

SMILES	tim10-1 inh	TIM10 inh	NALP3 yeast inh	tim23-1 inh	PfHsp90 yeast 2	SKKanGAS inh	tim10-1 conf
COC(=O)COc1ccc(-c2nccc(-c3ccccn3)n2)cc1	43*	30	21	19	20	-7	31*
O=C(CNC(=O)c1ccccc1F)OC(C(=O)Nc1cc(C(F)(F)F)ccc1Cl)c1ccccc1 (configuration not stated)	43*	9	-17	13	-11	21	23
COc1cccc(CNC(=O)CCCc2c[nH]c3ccccc23)c1	5	1	6	14	11	-7	nt
CN(C)n1cnc2ccsc2c1=O	-7	7	3	-7	-4	3	nt
CCOC(=O)c1sc(NC(=O)C2CC2)nc1C	47*	38	5	48	-14	-2	32*
S=C(NCCc1ccc(Cl)cc1)NCc1ccco1	34	24	18	-1	-1	-4	nt
N#Cc1cc(Oc2cccc3cccnc23)c(-n2nnc3ccccc32)cc1C#N	48*	32	14	34	-25	7	33*
CC1=NN(c2ccccc2)C(=O)/C1=C\C=C1/N(C)c2ccccc2C1(C)C	42*	13	42	-22	48	9	19
Cc1ccc(C(=O)NCC(=O)OCC(=O)NC(C)C2CC3CCC2C3)cc1 (configuration not stated)	33	16	2	21	9	nt	nt
S=c1[nH]nc(COc2ccccc2)n1/N=C/c1cccc(Br)c1	45*	24	17	21	-16	7	20
Cc1cc(C)cc(OCCCOc2cccc3cccnc23)c1	42*	27	33	37	2	7	33*
O=S(=O)(Nc1ccc2c(c1)oc1ccccc12)N1CCCC1	48*	39	12	22	18	-7	27
CCOC(=O)c1sc(-c2ccc(F)cc2)cc1N	42*	27	-41	45	nt	10	39*
CCC1CCCCN1Cc1ccc(N)cc1 (configuration not stated)	8	0	19	-7	-29	nt	nt
CCCCc1ccc(NC(=S)NCc2cccc(OC)c2)cc1	44*	33	13	17	-22	8	30
CCCOc1ccccc1OCC(=O)Nc1ccc(S(=O)(=O)N2CCCCC2)cc1	41*	7	14	31	2	2	32*
N#CC1=CC2CN(Cc3ccccc3)C1C1C(=O)N(c3ccccc3)C(=O)C21 (configuration not stated)	nt	nt	nt	nt	-27	nt	nt
CC1(c2ccc([N+](=O)[O-])cc2)NC(=O)NC1=O (configuration not stated)	-14	12	3	-1	-8	-5	nt
COc1cc2c(cc1OC)C(c1ccc(Br)cc1)NC(=O)C2 (configuration not stated)	-4	0	15	0	-3	2	nt
COc1ccc(CNC(=O)c2nc(S(=O)(=O)Cc3ccccc3)ncc2Cl)cc1	59*	29	-8	42	9	-5	31*
COc1ccc(-n2nc(C(=O)NCC(=O)NCc3ccc(F)cc3)c3ccccc3c2=O)c(OC)c1	nt	nt	nt	nt	-21	nt	nt
OCCN1CCN(CC/C=C2/c3ccccc3Sc3ccc(C(F)(F)F)cc32)CC1	51*	18	15	13	-9	5	24
NC(=O)CC(NC(=O)c1cccc(Br)c1)c1ccc(NCC2CC2)c([N+](=O)[O-])c1 (configuration not stated)	-6	-6	15	13	-5	-2	nt
Cc1cc(SCC(=O)N/N=C/c2ccccc2C(=O)O)c(C)cc1Br	18	3	3	28	12	0	nt
O=C(Cn1cc(C(F)(F)F)ccc1=O)NCC1CCCO1 (configuration not stated)	6	1	6	6	9	nt	nt
COc1ccc(CCC(=O)NCC(c2ccco2)N2CCc3ccccc32)cc1 (configuration not stated)	6	1	22	21	nt	4	nt
COc1ccc(-n2c(C)cc(C(=O)Cn3nc(C(=O)O)c4ccccc4c3=O)c2C)cc1	17	24	8	27	-5	46	nt
